What was measured:
Details in all cases: concentration: 1 μM, replicates: in singlicate; n = 1
MRCKB = system: T1, MRCKB
T1 construct: gene CDC42BPB

MST1R = system: MST1R
MST1 = system: T2, MST1
T2 construct: gene STK4

MST2 = system: T3, MST2
T3 construct: gene STK3

MST3 = system: T4, MST3
T4 construct: gene STK24

MST4 = system: MST4
MTOR = system: MTOR
MUSK = system: MUSK
MYLK2 = system: MYLK2
MYLK4 = system: MYLK4
MYLK = system: MYLK
MYO3A = system: MYO3A
MYO3B = system: MYO3B
NDR1 = system: T5, NDR1
T5 construct: gene STK38

NDR2 = system: NDR2
NEK10 = system: NEK10
NEK11 = system: NEK11
NEK1 = system: NEK1
NEK2 = system: NEK2
NEK3 = system: NEK3
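Further: KINOMEscan kinase panel screen.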

SMILES | %Inh (MRCKB) | %Inh (MST1R) | %Inh (MST1) | %Inh (MST2) | %Inh (MST3) | %Inh (MST4) | %Inh (MTOR) | %Inh (MUSK) | %Inh (MYLK2) | %Inh (MYLK4) | %Inh (MYLK) | %Inh (MYO3A) | %Inh (MYO3B) | %Inh (NDR1) | %Inh (NDR2) | %Inh (NEK10) | %Inh (NEK11) | %Inh (NEK1) | %Inh (NEK2) | %Inh (NEK3)
COc1ccc(-c2coc3ccc(-c4nnc(SCc5cccc(C#N)c5)o4)cc23)cc1 | 0% | 33% | 15% | 13% | 25% | 0% | 0% | 18% | 7% | 0% | 6% | 20% | 49% | 7% | 0% | 0% | 0% | 0% | 5% | 7%
Cc1cccc(-c2cc(-c3c[nH]nc3-c3ccccn3)ccn2)c1 [GW679395] | 0% | 60% | 0% | 0% | 4% | 0% | 10% | 0% | 0% | 2% | 32% | 7% | 0% | 15% | 0% | 24% | 0% | 0% | 0% | 3%
Fc1cccc(CSc2nnc(-c3ccc4c(c3)CCO4)o2)c1 | 0% | 35% | 3% | 0% | 0% | 0% | 36% | 0% | 11% | 0% | 2% | 0% | 0% | 16% | 22% | 0% | 0% | 0% | 1% | 19%
Cc1nnc(-c2ccc3ncn(-c4ccc(S(C)=O)cc4)c3c2)o1 (stereo not drawn) | 0% | 2% | 0% | 30% | 50% | 0% | 8% | 9% | 11% | 7% | 0% | 2% | 48% | 21% | 0% | 2% | 0% | 5% | 0% | 0%
CCCNC(=O)Nc1ccc(Oc2ncnc3ccn(C)c23)cc1 | 0% | 12% | 0% | 0% | 4% | 0% | 8% | 0% | 11% | 21% | 0% | 0% | 40% | 3% | 0% | 0% | 0% | 0% | 0% | 33%
O=c1cc(N2CCOCC2)nc2n(Cc3ccc(F)c(Cl)c3)ccn12 [GSK2297099] | 0% | 13% | 0% | 16% | 0% | 0% | 12% | 5% | 0% | 3% | 9% | 8% | 0% | 9% | 0% | 0% | 0% | 0% | 0% | 13%
Nc1nc(-c2ccccc2F)c(-c2ccnc3ccccc23)s1 [GW560459] | 0% | 33% | 8% | 0% | 7% | 0% | 21% | 0% | 8% | 1% | 11% | 20% | 0% | 16% | 0% | 3% | 0% | 7% | 0% | 1%
Nc1nccc2scc(-c3ccc4c(c3)CCN4C(=O)Cc3ccccc3)c12 [GSK2576924] | 0% | 17% | 37% | 0% | 1% | 0% | 14% | 13% | 11% | 9% | 4% | 11% | 5% | 27% | 3% | 9% | 0% | 0% | 4% | 10%
Cn1c(=O)c(F)c(Nc2ccc(I)cc2F)c2c(=O)n(OC[C@H](O)CO)cnc21 | 0% | 0% | 19% | 0% | 0% | 0% | 0% | 8% | 1% | 0% | 22% | 0% | 28% | 7% | 3% | 0% | 0% | 0% | 14% | 35%
Cc1nnc(-c2ccc(C)c(-c3ccc(C(=O)O)cc3)c2)o1 [GW608005] | 0% | 17% | 0% | 0% | 0% | 0% | 0% | 5% | 2% | 3% | 5% | 0% | 0% | 9% | 0% | 0% | 5% | 0% | 19% | 0%
Nc1n[nH]c2ncc(-c3ccccc3)cc12 [SB-517081] | 0% | 41% | 0% | 0% | 0% | 0% | 7% | 28% | 15% | 61% | 39% | 20% | 0% | 27% | 0% | 24% | 0% | 0% | 27% | 21%
O=C(Nc1ccc2c(c1)OCO2)NC1CCN(c2ccnc(NCc3ccc(F)cc3)n2)CC1 [GSK1379859] | 0% | 17% | 5% | 47% | 0% | 0% | 8% | 0% | 0% | 0% | 20% | 0% | 0% | 0% | 0% | 3% | 8% | 0% | 3% | 0%
O=C(NCc1cccs1)c1cc(C(=O)c2c(Cl)cccc2Cl)c[nH]1 [GW823670] | 0% | 0% | 15% | 0% | 0% | 0% | 0% | 2% | 0% | 4% | 0% | 0% | 18% | 26% | 14% | 0% | 0% | 15% | 0% | 20%
COc1cccc(C2=C(N(C)c3ccccc3)C(=O)NC2=O)c1 [SB-334865] | 0% | 10% | 5% | 0% | 0% | 0% | 19% | 2% | 9% | 0% | 1% | 22% | 0% | 16% | 0% | 22% | 0% | 0% | 0% | 26%
CCC(=O)c1c(-c2ccccc2)c2cc(Cl)ccc2c(=O)n1Cc1cc(S(C)(=O)=O)n(CCC(C)(C)O)n1 | 0% | 36% | 21% | 10% | 0% | 0% | 0% | 17% | 5% | 2% | 5% | 0% | 0% | 2% | 1% | 0% | 0% | 0% | 4% | 0%
FC(F)(F)c1ccc(-c2ncn(CCCN3CCOCC3)c2-c2ccncc2)cc1 [SB-217780] | 6% | 28% | 28% | 59% | 35% | 0% | 12% | 0% | 0% | 4% | 4% | 0% | 0% | 3% | 0% | 4% | 0% | 0% | 0% | 9%
CCC(=O)c1c(-c2ccccc2)c2cc(Cl)ccc2c(=O)n1Cc1ccc(C(=O)O)cc1 | 0% | 6% | 0% | 0% | 0% | 0% | 0% | 0% | 0% | 0% | 0% | 0% | 3% | 0% | 0% | 0% | 0% | 0% | 0% | 22%
Cc1ccccc1COc1cc(-n2cnc3cc(Cl)ccc32)sc1C(N)=O [GW813349] | 0% | 0% | 0% | 12% | 0% | 0% | 18% | 0% | 0% | 24% | 5% | 0% | 0% | 3% | 1% | 0% | 0% | 0% | 5% | 13%
COc1cc(Nc2ccnc3ccc(C(F)(F)F)cc23)cc(OC)c1OC [GW577382] | 6% | 34% | 13% | 5% | 4% | 0% | 21% | 8% | 4% | 10% | 0% | 12% | 10% | 13% | 1% | 10% | 0% | 0% | 0% | 3%
COc1cccc(-n2cnc3c(N)ncnc32)c1 [SKF-97416] | 0% | 5% | 0% | 0% | 6% | 28% | 19% | 5% | 6% | 26% | 31% | 8% | 20% | 28% | 12% | 18% | 35% | 0% | 0% | 21%
COC(=O)c1c(-c2ccccc2)c2cc(C)ccc2c(=O)n1Cc1ccccc1 | 0% | 31% | 0% | 21% | 0% | 0% | 0% | 12% | 0% | 0% | 0% | 0% | 0% | 0% | 0% | 0% | 0% | 0% | 0% | 24%

Reference: paper PMC5540273 (PLoS ONE, 2017)
